RecA intein inh: inhibitors of M. tuberculosis RecA intein splicing. inhibition, % (test concentration not listed). P9WHJ3. 290,000 compounds, 0.75% hits. AID 2221. cell-free RecA intein splicing, fluorescence; in the data active = inhibition above about 30%;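 note: 0% = vehicle wells and 100% = reference inhibitor control wells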
Mtb betalactam: beta-lactam sensitization of Mtb H37Rv; M. tuberculosis H37Rv growth with meropenem, percent inhibition; 330,000 compounds, 0.27% hits; inhibition, % at 25 µM; AID 434955; call rule not given here;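 note: growth measured after seven days incubation then overnight dye step; 0% = bacteria only wells and 100% = bacteria with antibiotic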
PriA SSB inh: inhibitors of Klebsiella pneumoniae PriA binding to SSB C-terminal tail; 430,000 compounds, 0.6% hits; AID 1272365; inhibition, % at 33 µM; AlphaScreen SSBct-PriA binding, biotinylated peptide; in the data active = inhibition mostly above about 37%, no sharp cut-off; inactive = mostly below about 20%;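 note: plate controls were negative control peptide for no effect and reference peptide for full effect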
Rv3671c inh: Rv3671c (M. tuberculosis) protease inhibition. 320,000 compounds, 0.048% hits. inhibition, % at 5.96 µM; in the data active = inhibition above about 38%;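 note: extracellular domain of Rv3671c used as enzyme; 0% = enzyme with DMSO and 100% = no enzyme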
Mtb UGM inh: inhibitors of M. tuberculosis UDP-galactopyranose mutase; 320,000 compounds, 0.06% hits; P9WIQ1; inhibition, % at 10 µM; purified UGM, fluorescence polarization probe displacement; in the data active = inhibition above about 10%, passing the limit was not always enough
Target sequence (P9WIQ1 whole entry, looked up): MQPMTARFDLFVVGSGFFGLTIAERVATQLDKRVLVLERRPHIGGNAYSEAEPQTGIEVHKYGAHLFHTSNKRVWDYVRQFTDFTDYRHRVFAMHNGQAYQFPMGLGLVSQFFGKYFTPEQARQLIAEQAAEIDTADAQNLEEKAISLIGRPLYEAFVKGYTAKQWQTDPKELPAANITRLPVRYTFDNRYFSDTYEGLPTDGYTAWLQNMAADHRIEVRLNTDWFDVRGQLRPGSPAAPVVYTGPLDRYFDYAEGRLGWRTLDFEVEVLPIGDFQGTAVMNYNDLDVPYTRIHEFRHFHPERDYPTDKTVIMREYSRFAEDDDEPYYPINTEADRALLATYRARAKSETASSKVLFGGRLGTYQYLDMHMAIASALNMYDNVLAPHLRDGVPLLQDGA
The depositor's hits bear a star; i = inactive; x = no result given; + = active, no number; ! = not confirmed by another sample. Shown are actives, neighbours in structure and some others; about 1.1% of the full set was active somewhere.

SMILES	RecA intein inh	Mtb betalactam	PriA SSB inh	Rv3671c inh	Mtb UGM inh
Cc1nccn1S(=O)(=O)c1cc([N+](=O)[O-])ccc1Cl	-4.0	-1.1	1.9	-2.9	0.2
O=c1cccc2cc(O)c(O)c(O)c2c1O	x	x	9.8	x	x
COc1ccc(CC(=O)Nc2nnc(C)s2)cc1OC	x	x	-5.0	x	x
O=C(c1cc([N+](=O)[O-])ccc1Cl)N1c2ccccc2Sc2ccccc21	-2.9	-1.6	62.2*	-2.9	0.5
S=C(Nc1ccc2nsnc2c1)N1CCCCCC1	54.6*	4.0	-14.9	-162.4	-1.5
CNc1sc(C(=O)c2cccs2)c(N)c1-c1nc2ccccc2s1	-2.5	87.4	52.5*	-5.9	-2.9
C=CC(=O)N1c2ccccc2Sc2ccc(NC(=O)OCC)cc21	-2.4	-4.7	-15.2	-3.6	3.2
N#CCC(=O)NN=Cc1ccccc1OC/C=C/c1ccccc1	x	x	71.1*	x	x
CCCN1CCCc2cc(CCNC(=O)c3cc(Cl)ccc3OC)ccc21	x	x	66.0*	x	x
O=C(Oc1cccnc1)c1ccco1	0.8	-7.7	-2.0	3.3	-2.3
COc1ccc(F)c(C2C(C#N)=C(N)Oc3n[nH]c(C(C)(C)C)c32)c1 (stereo unspecified)	7.2	2.5	5.1	8.4	0.4
Nc1ccc2nc(N3CCOCC3)sc2c1	80.4*	8.1	-0.8	-0.5	-0.3
O=C(Nc1nc(CN2CCc3ccccc3C2)cs1)C1CC1	x	x	-8.0	x	x
C=CCOc1ccc(/C=N/NC(=O)CC#N)cc1OC	x	x	i	x	x
NC(=O)Cn1cc(C=C2C(=O)NC(=O)NC2=O)c2ccccc21	-3.0	-9.6	0.0	x	29.6*
COCCCn1c(=C(C#N)C(=O)Nc2ccc(C(=O)O)cc2)s/c(=C/c2cccc(OC)c2OC)c1=O	x	x	-5.0	x	x
Cc1cccc(Nc2nc(N)c([N+](=O)[O-])c(N3CC(C)OC(C)C3)n2)c1 (stereo unspecified)	3.3	6.9	23.2	0.2	-1.3
Cc1csc(C(=O)N2CCCSCC2CN(C)C)c1 (stereo unspecified)	x	x	-2.0	x	x
O=C(c1ccccc1)c1ccc(OCC(O)CNc2ccc(F)cc2)cc1 (stereo unspecified)	x	x	57.0*	x	x
CCN1CCN(c2oc(COc3ccc(-c4ccccc4)cc3)nc2C#N)CC1	8.0	94.3	40.7*	-1.8	-1.4
O=C(NCCCn1ccnc1)C(=O)NCC1OCCN1S(=O)(=O)c1ccc([N+](=O)[O-])cc1 (stereo unspecified)	x	x	80.0*	x	x
Nc1nonc1-n1nnc(C(=O)NN=Cc2ccc(F)cc2)c1-c1ccc2c(c1)OCO2	x	x	-2.4	x	x
CCOc1ccc(-c2cc(-c3nc(-c4cc(OC)c(OC)c(OC)c4)no3)[nH]n2)cc1Cl	x	x	6.0	x	x
Cc1nn(-c2ccccc2)c(N)c1C1(O)C(=O)N(C(C)C)c2ccccc21 (stereo unspecified)	4.5	2.6	-4.7	7.9	0.2
O=S(=O)(NCC1CCCN1c1ccccc1)C1CC1 (stereo unspecified)	x	x	-23.0	x	x
SMILES	RecA intein inh	Mtb betalactam	PriA SSB inh	Rv3671c inh	Mtb UGM inh
CC(Oc1ccc2c(c1)OCO2)C(=O)NCCn1ncccc1=O (stereo unspecified)	x	x	-6.0	x	x
COc1cccc2cc(C(=O)NCCn3ccnc3-c3ncccn3)oc12	x	x	46.0*	x	x
c1ccc(-c2nc3ccc(Cc4ccc5nc(-c6ccccn6)[nH]c5c4)cc3[nH]2)nc1	x	x	88.0*	x	x
Cc1nc2ccc(NC(=O)c3ccc(S(=O)(=O)N(C)C)cc3)cc2c(=O)n1-c1ccc(Cl)cc1	x	x	-6.0	x	x
COc1cccc(NC(=S)NN=C2CC(C)(C)Oc3ccc(O)cc32)c1	x	x	39.5*	x	x
CCCN1CCCc2cc(CCNC(=O)COc3ccc(OC)cc3)ccc21	x	x	74.0*	x	x
O=C(Nc1ccccc1)Nc1nc(C(=O)NCCc2c[nH]c3ccccc23)cs1	x	x	41.0*	x	x
COc1ccc(CCNc2nccn(-c3cccc(Cl)c3C)c2=O)cc1OC	x	x	32.0*	x	x
CC(C)S(=O)(=O)c1ccc(C(=O)Nc2nc(-c3ccccn3)cs2)cc1	x	x	106.0*	x	x
COc1ccc(NC(=S)NNc2ccc(S(=O)(=O)Nc3ccccc3C(=O)O)cc2[N+](=O)[O-])cc1	2.3	-8.0	55.1*	21.8	1.1
O=C(Nc1ccccc1F)c1ccc(CNS(=O)(=O)c2cccc(Cl)c2)cc1	x	x	-5.0	x	x
O=C(NCc1ccccc1)c1csc(Nc2ccccc2)n1	x	x	-8.0	x	x
Nc1ccccc1-c1n[nH]c(-c2ccccn2)n1	x	x	107.0*	x	x
COC(=O)c1ccc2nc(N)sc2c1	x	x	53.0*	x	x
O=C(O)c1ccc(-n2[nH]c3c(c2=O)CCCC3)cc1	2.4	-4.2	-9.1	6.7	3.5
Oc1cccc2cc3cccc(O)c3c(O)c12	-2.1	3.4	7.2	37.8*	1.4
O=C(c1ccc2nsnc2c1)N1C2CCC1CC(S(=O)(=O)c1ccccc1)C2 (stereo unspecified)	x	x	74.0*	x	x
COc1ccc(CCC(=O)NN=C(C)c2ccc3c(c2)OCO3)cc1	x	x	7.0	x	x
COc1cc(C2C(C#N)=C(N)Oc3n[nH]c(-c4cccnc4)c32)ccc1OCC(N)=O (stereo unspecified)	46.3*	1.0	-4.5	-24.2	-0.5
COc1ccc(Cc2cnc(NC(=O)CCc3ccc(-c4ccc(C)cc4)o3)s2)cc1	x	x	5.0	x	x
c1ccc(CSc2ccc(-c3ccccn3)nn2)nc1	-1.6	-6.9	88.8*	6.3	-1.0
COc1cc(/C=C2/C(=O)N(c3ccc(C(=O)O)cc3)N=C2C)cc(OC)c1O	2.1	4.7	-2.5	x	1.8
COc1ccc(CC(=O)Nc2nnc(SCc3ccccc3F)s2)cc1OC	x	x	1.0	x	x
CCOC(=O)c1c(CCl)nc2ccccc2c1-c1ccccc1	41.2*	97.4	-5.4	1.4	-0.7
O=C1Nc2ccc(Br)cc2/C1=C/C(=O)c1ccc2c(c1)OCO2	49.2*	99.0	-1.9	-0.8	0.7
SMILES	RecA intein inh	Mtb betalactam	PriA SSB inh	Rv3671c inh	Mtb UGM inh
O=[N+]([O-])c1ccc(NN=Cc2ccc[nH]2)cc1	x	x	54.7*	x	x
CCC(=C(c1ccc(OC)cc1)c1ccc(OC)cc1)c1cn(CC(O)CN2CCN(C)CC2)c2ccccc12 (stereo unspecified)	x	100.0	55.5*	15.6	-2.2
COc1cccc(C=NNC(=O)CCC(=O)Nc2ccc(Br)cc2)c1	x	x	-2.5	x	x
O=C(Nc1nncs1)c1cc(Cl)ccn1	x	x	123.5*	x	x
CCc1nnc(NN=Cc2ccccc2F)n1N	x	x	3.0	x	x
O=S(=O)(c1ccc(Cl)cc1)N1CCN(Cc2ccc(O)c3ncccc23)CC1	-0.4	-4.0	15.0	14.6	-0.9
O=[N+]([O-])c1cc(Cl)ccc1NCCc1ccccn1	4.2	-5.6	54.6*	6.4	1.1
CCc1ccc(CNC(=O)c2sccc2S(=O)(=O)N2CCN(c3cc(C)ccc3C)CC2)cc1	x	x	1.0	x	x
Cc1cc2cc(CNC(=S)Nc3ccc(OC(F)F)cc3)ccc2[nH]1	4.2	-4.3	73.3*	8.3	-0.7
CNC(=O)c1nnsc1S(=O)c1ccc(Cl)cc1 (stereo unspecified)	40.2*	x	2.8	x	x
COc1ccc(C(=O)/C=C2\C(=O)Nc3ccc(Br)cc32)cc1	x	x	-11.7	x	x
O=C(c1ccccc1)c1ccc(OCC(O)CNCc2ccc(F)cc2)cc1 (stereo unspecified)	2.5	-2.5	-1.5	x	-5.1
CC(C)S(=O)(=O)c1cccc(C(=O)Nc2ccccc2C#N)c1	x	x	-7.0	x	x
Cc1ccsc1/C=C1\SC(=N)NC1=O	x	x	-13.5	x	x
Nc1ccc(N(c2ccccc2)c2ccc(N)cc2)cc1	0.8	9.1	41.7*	-3.9	-0.7
O=C(Oc1cccc(-n2cnnn2)c1)c1ccco1	43.0*	-9.9	-8.4	10.5	-0.6
COc1ccc(S(=O)(=O)N2CCOC2CNC(=O)C(=O)NCCCn2ccnc2)cc1 (stereo unspecified)	x	x	102.5*	x	x
